Test results published in PubChem BioAssay (EPA / NIEHS).
Activity calls are given as the source filed them. Rule for the calls: active = hit-call score of the fitted dose curve at least 0.9, where 1 is the maximum; inactive = score below 0.9.

Assays:
[1] = read-out: TIMP metallopeptidase inhibitor 1 (TIMP1), TIMP1 (gene 7076); experiment: BSK_hDFCGF_TIMP1: BioMAP Diversity Plus: hDFCGF Assay for TIMP metallopeptidase inhibitor 1 (TIMP1) Biomarker Activity (AID 2283062); conditions: primary human foreskin fibroblasts; actives raise or lower the signal
In short: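 Fibroblasts from human foreskin are treated with test chemical and harvested at 24 h. TIMP-1 is quantified by ELISA, and gain or loss of signal is scored against DMSO.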

[2] = read-out: Monokine induced gamma interferon (MIG), CXCL9 (gene 4283); experiment: BSK_hDFCGF_MIG: BioMAP Diversity Plus: hDFCGF Assay for Monokine induced gamma interferon (MIG) Biomarker Activity (AID 2283063); conditions: primary human foreskin fibroblasts; actives raise or lower the signal
In short: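 MIG signal, determined by ELISA, reflects 24 h chemical exposure of human skin primary fibroblasts. DMSO serves as negative control and baseline.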

[3] = read-out: Matrix Metallopeptidase 1 (MMP1), MMP1 (gene 4312); experiment: BSK_hDFCGF_MMP1: BioMAP Diversity Plus: hDFCGF Assay for Matrix Metallopeptidase 1 (MMP1) Biomarker Activity (AID 2283064); conditions: primary human foreskin fibroblasts; actives raise or lower the signal
In short: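 Primary human foreskin fibroblasts in the hDFCGF system were dosed with test chemical, and MMP1 was measured by ELISA 24 h later. Values come from bidirectional curve fitting against the DMSO baseline.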

[4] = read-out: Vascular cell adhesion molecule 1 (VCAM1), VCAM1 (gene 7412); experiment: BSK_hDFCGF_VCAM1: BioMAP Diversity Plus: hDFCGF Assay for Vascular cell adhesion molecule 1 (VCAM1) Biomarker Activity (AID 2283065); conditions: primary human foreskin fibroblasts; actives raise or lower the signal;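 for AC50: VCAM-1 protein level quantified by ELISA after 24 h chemical exposure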
In short: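 Cells are dosed, cultured for 24 h, then VCAM-1 is quantified by ELISA; signal increases and decreases are both fitted relative to DMSO.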

[5] = read-out: Intercellular Adhesion Molecule 1 (ICAM1), ICAM1 (gene 3383); experiment: BSK_KF3CT_ICAM1: BioMAP Diversity Plus: KF3CT Assay for Intercellular Adhesion Molecule 1 (ICAM1) Biomarker Activity (AID 2283067); conditions: primary human keratinocytes with fibroblasts; actives raise or lower the signal
In short: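 Dose the keratinocyte/fibroblast co-culture, wait 24 h, measure ICAM-1 by ELISA, then fit increases or decreases against DMSO. Cytotoxicity is checked in parallel cultures by SRB total-protein staining.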

[6] = read-out: Interferon-gamma inducible Protein 10 (IP10), CXCL10 (gene 3627); experiment: BSK_KF3CT_IP10: BioMAP Diversity Plus: KF3CT Assay for Interferon-gamma inducible Protein 10 (IP10) Biomarker Activity (AID 2283068); conditions: primary human keratinocytes with fibroblasts; actives raise or lower the signal
In short: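 Human keratinocyte plus foreskin fibroblast primary co-culture exposed to test chemical for 24 h; IP-10 measured by ELISA. Concentration-response fitted bidirectionally against DMSO control as baseline.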

[7] = BSK_KF3CT_SRB: Viability Assessment in the BioMAP Diversity Plus: KF3CT Assay (AID 2283069); conditions: primary human keratinocytes with fibroblasts
In short: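 Human primary keratinocyte plus foreskin fibroblast co-culture exposed to chemicals for 24 h. Total protein measured by 0.1% sulforhodamine B staining after 10% TCA fixation, read at 560 nm; bidirectional fitting versus DMSO baseline.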

[8] = read-out: Interleukin-1 alpha (IL1a), IL1A (gene 3552); experiment: BSK_KF3CT_IL1a: BioMAP Diversity Plus: KF3CT Assay for Interleukin-1 alpha (IL1a) Biomarker Activity (AID 2283070); conditions: primary human keratinocytes with fibroblasts; actives raise or lower the signal
In short: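 Human keratinocyte plus foreskin fibroblast primary co-culture, sampled 24 h after chemical dosing. IL-1a measured by ELISA; responses fitted bidirectionally against DMSO baseline (negative control), so gain or loss of signal both count.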

[9] = read-out: TIMP metallopeptidase inhibitor 2 (TIMP2), TIMP2 (gene 7077); experiment: BSK_KF3CT_TIMP2: BioMAP Diversity Plus: KF3CT Assay for TIMP metallopeptidase inhibitor 2 (TIMP2) Biomarker Activity (AID 2283071); conditions: primary human keratinocytes with fibroblasts; actives raise or lower the signal
In short: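 Cells: human keratinocytes co-cultured with foreskin fibroblasts. Treat with chemical, 24 h. Measure TIMP-2 by ELISA; fit curves bidirectionally vs DMSO baseline.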

[10] = read-out: Transforming growth factor beta 1 (TGFb1), TGFB1 (gene 7040); experiment: BSK_KF3CT_TGFb1: BioMAP Diversity Plus: KF3CT Assay for Transforming growth factor beta 1 (TGFb1) Biomarker Activity (AID 2283072); conditions: primary human keratinocytes with fibroblasts; actives raise or lower the signal
In short: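 Primary human skin cells (keratinocytes, foreskin fibroblasts) were co-cultured, exposed to test chemical and sampled at 24 h. TGF-b1 levels were measured by ELISA and fitted bidirectionally relative to DMSO.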

[11] = read-out: C-C motif chemokine 2 (Homo sapiens) (UniProt P13500); experiment: BSK_KF3CT_MCP1: BioMAP Diversity Plus: KF3CT Assay for Monocyte Chemoattractant Protein 1 (MCP1/CCL2) Biomarker Activity (AID 2283073); conditions: primary human keratinocytes with fibroblasts; actives raise or lower the signal
In short: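 Keratinocytes and foreskin fibroblasts were co-cultured, dosed with chemical, and sampled 24 h later. MCP-1 was quantified by ELISA, and the endpoint was analyzed with bidirectional fitting using DMSO as negative control.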

[12] = read-out: Matrix Metallopeptidase 9 (MMP9), MMP9 (gene 4318); experiment: BSK_KF3CT_MMP9: BioMAP Diversity Plus: KF3CT Assay for Matrix Metallopeptidase 9 (MMP9) Biomarker Activity (AID 2283074); conditions: primary human keratinocytes with fibroblasts; actives raise or lower the signal;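 for AC50: MMP9 protein level quantified by ELISA in the co-culture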
In short: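 Keratinocyte plus foreskin fibroblast human primary skin co-culture was dosed with chemical and MMP-9 was quantified by ELISA 24 h later. Bidirectional curve fitting used DMSO as negative control and activity baseline.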

[13] = read-out: urokinase plasminogen activator (uPA), PLAU (gene 5328); experiment: BSK_KF3CT_uPA: BioMAP Diversity Plus: KF3CT Assay for urokinase plasminogen activator (uPA) Biomarker Activity (AID 2283075); conditions: primary human keratinocytes with fibroblasts; actives raise or lower the signal
In short: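 Human keratinocyte plus foreskin fibroblast primary co-culture exposed to chemical for 24 h. uPA levels were quantified by ELISA, and activity was fitted bidirectionally against a DMSO negative-control baseline.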

CD40, CD40 (gene 958) = experiment: BSK_LPS_CD40: BioMAP Diversity Plus: LPS Assay for CD40 Biomarker Activity (AID 2283076); conditions: primary human HUVEC with PBMC; actives raise or lower the signal
In short: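 CD40 signal, measured by ELISA, is fitted in both directions relative to DMSO vehicle. The system is an LPS-driven human vascular primary co-culture of endothelial cells and PBMC, sampled 24 h after compound addition.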

[14] = read-out: E-selectin (Homo sapiens) (UniProt P16581); experiment: BSK_LPS_Eselectin: BioMAP Diversity Plus: LPS Assay for Eselectin Biomarker Activity (AID 2283077); conditions: primary human HUVEC with PBMC; actives raise or lower the signal
In short: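 Signal of E-selectin, detected by ELISA, served as the endpoint; cells were umbilical vein endothelium with PBMC, read 24 h after treatment. DMSO defined baseline, and both increases and decreases were fitted.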

[15] = read-out: Interleukin-8 (IL8), CXCL8 (gene 3576); experiment: BSK_LPS_IL8: BioMAP Diversity Plus: LPS Assay for Interleukin-8 (IL8) Biomarker Activity (AID 2283078); conditions: primary human HUVEC with PBMC; actives raise or lower the signal
In short: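 Endothelial cells and PBMC from human donors are co-cultured, treated with chemicals and LPS, then assayed for IL-8 by ELISA after 24 h. Parallel SRB staining (0.1% SRB after 10% TCA fixation, 560 nm) flags cytotoxicity.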

[16] = BSK_LPS_SRB: Viability Assessment in the BioMAP Diversity Plus: LPS Assay (AID 2283079); conditions: primary human HUVEC with PBMC;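 note: total protein by sulforhodamine B absorbance as a cytotoxicity measure; measured one day after compound addition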
In short: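 Overt cytotoxicity was gauged by sulforhodamine B total-protein staining in a primary human vascular endothelial and mononuclear cell co-culture 24 h post-dosing. Activity was fitted in both directions relative to DMSO.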

[17] = read-out: Interleukin-1 alpha (IL1a), IL1A (gene 3552); experiment: BSK_LPS_IL1a: BioMAP Diversity Plus: LPS Assay for Interleukin-1 alpha (IL1a) Biomarker Activity (AID 2283080); conditions: primary human HUVEC with PBMC; actives raise or lower the signal
In short: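 Measured: IL-1 alpha via ELISA at 24 h in LPS-activated human umbilical vein endothelium–PBMC co-culture. Baseline: DMSO, bidirectional fitting.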

Measured: AC50

E-selectin (Homo sapiens), sequence (P16581 whole entry, looked up): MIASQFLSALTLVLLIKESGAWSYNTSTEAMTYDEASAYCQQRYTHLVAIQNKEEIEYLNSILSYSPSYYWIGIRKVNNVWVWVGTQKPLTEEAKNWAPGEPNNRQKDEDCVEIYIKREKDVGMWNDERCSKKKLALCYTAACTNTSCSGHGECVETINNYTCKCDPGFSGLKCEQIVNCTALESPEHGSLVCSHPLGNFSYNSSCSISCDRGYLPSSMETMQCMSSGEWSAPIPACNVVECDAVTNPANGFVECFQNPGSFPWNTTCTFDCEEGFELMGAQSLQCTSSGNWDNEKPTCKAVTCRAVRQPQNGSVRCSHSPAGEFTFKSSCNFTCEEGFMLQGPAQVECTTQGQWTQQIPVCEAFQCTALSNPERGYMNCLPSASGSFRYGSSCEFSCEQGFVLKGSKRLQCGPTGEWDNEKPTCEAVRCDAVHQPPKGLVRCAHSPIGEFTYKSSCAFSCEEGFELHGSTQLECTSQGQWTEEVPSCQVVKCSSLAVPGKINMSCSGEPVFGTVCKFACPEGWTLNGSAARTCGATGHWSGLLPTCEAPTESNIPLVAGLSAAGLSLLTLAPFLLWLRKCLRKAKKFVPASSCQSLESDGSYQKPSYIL

CC(Oc1ccc(Cl)cc1Cl)C(=O)O (centres undefined)
inactive: all assays above

O=C(Nc1ccccc1)Nc1ccnc(Cl)c1
active: [15] 15 µM
inactive: all other assays above

CCOc1cc(Oc2ccc(C(F)(F)F)cc2Cl)ccc1[N+](=O)[O-]
active: [3] 2.89 µM | [8] 6.07 µM | [15] 11 µM | [16] 9.65 µM
inactive: all other assays above

O=C(O)COc1nc(Cl)c(Cl)cc1Cl
inactive: all assays above

CCNc1nc(Cl)nc(NC(C)C)n1
active: [6] 0.148 µM
inactive: all other assays above

C#CCOS(=O)OC1CCCCC1Oc1ccc(C(C)(C)C)cc1 (centres undefined)
active: [1] 5.66 µM | [2] 13 µM | [3] 10 µM | [4] 3.65 µM | [6] 12.8 µM | [7] 9.7 µM | [8] 14.8 µM | [9] 14 µM | [11] 10.2 µM | [12] 12.1 µM | [13] 14.3 µM | CD40, CD40 (gene 958) 6.59 µM | [14] 4.28 µM | [15] 6.7 µM | [16] 12.6 µM | [17] 16.4 µM
inactive: [5] | [10]

Fc1ccc(Oc2ccnc3cc(Cl)cc(Cl)c23)cc1
inactive: [1] | [5] | [7] | [8] | [9] | [10] | [11] | [13]
active: [2] 26.6 µM | [3] 35.3 µM | [4] 13.2 µM | [6] 17.9 µM | [12] 12.9 µM | CD40, CD40 (gene 958) 22.8 µM | [14] 34.4 µM | [15] 28.8 µM | [16] 24 µM | [17] 14.6 µM

COC(=O)C=C(C)OP(=O)(OC)OC
active: [1] 0.273 µM
inactive: all other assays above

CN(C)C(=S)SSC(=S)N(C)C
active: [1] 9.76 µM | [2] 3.01 µM | [3] 5.34 µM | [4] 4.12 µM | [5] 6.42 µM | [6] 6.1 µM | [7] 7.21 µM | [8] 6.44 µM | [9] 6.4 µM | [10] 8.71 µM | [11] 5.09 µM | [12] 7.1 µM | [13] 10.3 µM | CD40, CD40 (gene 958) 24.7 µM | [14] 28.5 µM | [15] 26.5 µM | [16] 22.9 µM | [17] 16.1 µM

CNC(=S)S
active: [3] 7.89 µM | [6] 20.7 µM | CD40, CD40 (gene 958) 15.7 µM | [14] 14.7 µM | [15] 20.8 µM | [16] 26.1 µM
not listed: [17]
inactive: all other assays above
